Among the test systems are NCI-H23 lung; NCI-H226 lung; NCI-H322M lung; HOP-62 NSCLC; NCI-H460 lung; HOP-92 NSCLC; NCI-H522 lung; A549/ATCC NSCLC; 786-0 renal; COLO 205 colon; DU-145 prostate; K-562 leukemia; MALME-3M melanoma; MDA-MB-231 breast; RXF 393 renal; SF-268 CNS; SF-295 CNS; SF-539 CNS; M14 melanoma.
Holding throughout (assay): NCI-60 one-dose screen, 48 h (100 = growth as untreated, 0 = no growth, -100 = all killed)
Holding throughout (conditions): 10 µM unless noted

Each structure is given as a SMILES string. About 83,000 compounds went through this panel and 20% of them were active in at least one assay; those are over-represented in the sample as a whole.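 Interpretation: 100, growth as untreated; towards 0, rising growth inhibition; 0, no net growth; 0 to -100, cell death. Compounds scoring below 10 were considered active.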 A number with no mark means an inactive call. Calls of active or inactive are those of the source.

In the case of `CCOP(=O)(CCN1CCN(CCCCCOc2cc3c(cc2OC)C(=O)N2CCC[C@H]2C=N3)CC1)OCC`, the growth in the assay on NCI-H23 lung is 104%; in the assay with NCI-H226 lung it was 114%; in the assay on NCI-H322M lung it was 140%; in the assay on HOP-62 NSCLC it was 109%; with NCI-H460 lung, 75.5%; with HOP-92 NSCLC, -47.9% (active). Further, the growth in the assay with NCI-H522 lung was 62.7%; with A549/ATCC NSCLC it was 93.9%; in the assay with 786-0 renal it was 99.1%; in the assay on COLO 205 colon it was 71.4%; in the assay with DU-145 prostate, 91.5%; in the assay on K-562 leukemia, 35.7%. For the same compound, the growth with MALME-3M melanoma is 119%; with MDA-MB-231 breast, 74.3%; in the assay with RXF 393 renal, 46%; in the assay on SF-268 CNS it was 57%; with SF-295 CNS, 97.3%; with SF-539 CNS, 53.5%. Besides, the growth with M14 melanoma was 91.8%.

Turning to `Cc1ccc2nc(-c3c(N)n[nH]c3CCCO)[nH]c(=O)c2c1`, the growth is 105% in the assay on NCI-H23 lung; 97.5% with NCI-H226 lung; 107% in the assay on NCI-H322M lung; 92.1% with HOP-62 NSCLC; 110% with NCI-H460 lung; 82.8% with HOP-92 NSCLC. In addition, the growth in the assay on NCI-H522 lung was 114%; in the assay with A549/ATCC NSCLC, 103%; with 786-0 renal, 101%; with COLO 205 colon it was 105%; with DU-145 prostate, 121%; in the assay on K-562 leukemia it was 102%. In addition, the growth was 137% in the assay on MALME-3M melanoma; 99.5% in the assay on MDA-MB-231 breast; 167% in the assay with RXF 393 renal; 104% with SF-268 CNS; 114% in the assay on SF-295 CNS; 96.4% with SF-539 CNS. In addition, in the assay with M14 melanoma, the growth is 102%.

On to `CC1Cc2c(N(C)C)ncnc2N(C)c2ccc(O)cc21` (configuration not stated), for which the growth with NCI-H23 lung was 92.8%; in the assay on NCI-H226 lung, 104%; in the assay on NCI-H322M lung, 96.5%; in the assay with HOP-62 NSCLC, 72.8%; in the assay on NCI-H460 lung, 97.7%; with HOP-92 NSCLC, 81.2%. Further, the growth was 49.1% with NCI-H522 lung; 85.1% in the assay on A549/ATCC NSCLC; 81.4% in the assay on 786-0 renal; 103% in the assay on COLO 205 colon; 101% in the assay on DU-145 prostate; 36.5% in the assay on K-562 leukemia. Further, the growth was 89.5% in the assay on MALME-3M melanoma; 87.2% in the assay with MDA-MB-231 breast; 95.2% in the assay with RXF 393 renal; 87.4% in the assay with SF-268 CNS; 91.8% in the assay with SF-295 CNS; 91.3% with SF-539 CNS. In the assay on M14 melanoma, the growth was 73.7%.

Regarding `CC/C=C\C/C=C\C[C@H]1C/C=C2/C(=O)C=C[C@H]2C/C=C\CCC(=O)O1`, the growth in the assay with NCI-H23 lung is 7.93% (active); with NCI-H226 lung it was -5.58% (active); with NCI-H322M lung, 53.1%; with HOP-62 NSCLC, -23.6% (active); in the assay on NCI-H460 lung, -5.43% (active); with HOP-92 NSCLC it was -10% (active). Also, the growth in the assay with NCI-H522 lung was -56% (active); in the assay on A549/ATCC NSCLC, 25.2%; in the assay with 786-0 renal it was -6.65% (active); in the assay on COLO 205 colon, -32.4% (active); with DU-145 prostate it was 12.7%; with K-562 leukemia it was 1.48% (active). Besides, the growth is 12.4% with MALME-3M melanoma; 3.22% (active) in the assay with MDA-MB-231 breast; -48% (active) in the assay with RXF 393 renal; 12.7% in the assay with SF-268 CNS; 6.87% (active) in the assay with SF-295 CNS; 13% in the assay on SF-539 CNS. Further, the growth in the assay with M14 melanoma is -3.62% (active).

In the case of `O=P([O-])(O)OP(=O)([O-])O.[NH-][C@H]1CCCC[C@@H]1[NH-].[OH-].[OH-].[Pt+4]`, the growth was 102% in the assay on NCI-H23 lung; 108% in the assay on NCI-H226 lung; 115% in the assay on NCI-H322M lung; 111% with HOP-62 NSCLC; 106% in the assay on NCI-H460 lung; 114% with HOP-92 NSCLC. Besides, the growth in the assay on NCI-H522 lung was 93.4%; in the assay with A549/ATCC NSCLC, 92.1%; with 786-0 renal, 107%; in the assay with COLO 205 colon it was 110%; in the assay on DU-145 prostate, 109%; with K-562 leukemia it was 110%. Moreover, the growth is 111% in the assay on MALME-3M melanoma; 107% in the assay on MDA-MB-231 breast; 115% in the assay with RXF 393 renal; 101% in the assay on SF-268 CNS; 87.1% in the assay with SF-295 CNS; 105% in the assay on SF-539 CNS. For the same compound, the growth in the assay on M14 melanoma was 120%.

In the case of `O=C(NCCc1c[nH]c2ccccc12)C1Cc2ccccc2CN1C(=O)c1ccco1` (configuration not stated), the growth in the assay with NCI-H23 lung was 127%; in the assay on NCI-H226 lung it was 106%; in the assay on NCI-H322M lung, 87.3%; in the assay on HOP-62 NSCLC, 94.6%; in the assay with NCI-H460 lung, 114%; in the assay on HOP-92 NSCLC, 29.9%. The growth was 78.6% in the assay on NCI-H522 lung; 97.7% with A549/ATCC NSCLC; 104% in the assay with 786-0 renal; 134% in the assay on COLO 205 colon; 114% in the assay with DU-145 prostate; 71.5% with K-562 leukemia. Besides, the growth with MALME-3M melanoma is 96.2%; in the assay with MDA-MB-231 breast, 96.2%; with RXF 393 renal it was 154%; with SF-268 CNS, 111%; with SF-295 CNS it was 113%; in the assay with SF-539 CNS it was 103%. Also, in the assay on M14 melanoma, the growth was 107%.

For the compound `Cc1cccc2cc(/C=C/C(=O)/C=C/c3ccc(Cl)cc3)c(=O)[nH]c12`, the growth with NCI-H23 lung is 62.8%; in the assay on NCI-H226 lung, 62.1%; in the assay with NCI-H322M lung it was 88.8%; in the assay on HOP-62 NSCLC it was 64.6%; in the assay with NCI-H460 lung, 73.1%; with HOP-92 NSCLC, 96.3%. Also, the growth with NCI-H522 lung is 48.4%; in the assay with A549/ATCC NSCLC it was 65.6%; with 786-0 renal it was 14.5%; in the assay on COLO 205 colon, 37.8%; with DU-145 prostate, 39.1%; in the assay with K-562 leukemia it was 10.8%. Besides, the growth with MALME-3M melanoma was 106%; in the assay with MDA-MB-231 breast, 25.7%; in the assay on RXF 393 renal it was 36.8%; in the assay on SF-268 CNS, 62%; in the assay with SF-295 CNS, 83.8%; in the assay on SF-539 CNS, 69.7%. Moreover, the growth with M14 melanoma is 30.5%.

As for `O=C(CNC(=O)c1cccc2ccccc12)Nc1ccccc1Oc1ccccc1`, the growth in the assay on NCI-H23 lung was 20.9%; with NCI-H226 lung it was 49.2%; in the assay on NCI-H322M lung it was 41.8%; in the assay with HOP-62 NSCLC it was 24.6%; with NCI-H460 lung, -2.87% (active); with HOP-92 NSCLC it was -1.24% (active). The growth is -10.5% (active) in the assay on NCI-H522 lung; 9.48% (active) with A549/ATCC NSCLC; 16.3% in the assay with 786-0 renal; -8.22% (active) with COLO 205 colon; 3.85% (active) in the assay on DU-145 prostate; 7.84% (active) in the assay on K-562 leukemia. The growth in the assay with MALME-3M melanoma is 71.8%; in the assay with MDA-MB-231 breast, 15%; with RXF 393 renal, 31.1%; in the assay with SF-268 CNS it was 18.1%; in the assay on SF-295 CNS, 13.6%; in the assay with SF-539 CNS, 1.63% (active). Besides, the growth in the assay on M14 melanoma was 17.2%.

For the origin of these results see PubChem BioAssay (NCI).
